PrPC surface inh: cell surface PrPC inhibition, primary TR-FRET screen; P04156; TR-FRET read-out; inhibition, % at 13.8 µM; actives 0.43% (n = 370,000); AID 720596; in the data active means inhibition above about 24%
PfHsp40 yeast: rescue of PfHsp40-mediated yeast toxicity; S. cerevisiae expressing PfHsp40, growth rescue, ATP luminescence; growth rescue, % at 12.5 µM; actives 0.68% (n = 340,000); AID 504582; in the data active means growth rescue above about 28%, passing the limit was not always enough;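 further: yeast W303a lacking pdr1 and pdr3 grown in galactose medium; growth measured after three days at 30 °C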
PrP 5UTR inh: suppresses PrP 5' UTR mRNA reporter expression. cell-based PrP 5' UTR mRNA reporter, plate reader. actives 0.35% (n = 340,000). AID 488862. inhibition, % (no concentration beside the values); in the data active means inhibition above about 52%
MazEF act: activators of E. coli MazEF toxin-antitoxin RNase; actives 0.32% (n = 350,000); AID 504720; activation, % at 20 µM; FAM/BHQ RNA-DNA oligo cleavage fluorescence, 5 h; in the data active means activation above about 50%
PriA SSB inh: K. pneumoniae PriA-SSBct interaction inhibition; AlphaScreen SSBct-PriA binding, biotinylated peptide; inhibition, % at 33 µM; actives 0.6% (n = 430,000); AID 1272365; in the data active means inhibition mostly above about 37%, no sharp cut-off; inactive means mostly below about 20%
PrPC confirm: confirmation of inhibitors of cell surface human prion protein; shares compounds with PrPC surface inh; cell surface PrPC level, TR-FRET; inhibition, % at 13.8 µM; actives 65% (n = 1,500); AID 743200; in the data active means inhibition above about 25%
LD9 tox: kills or reduces viability of LD9 cells in PrPc counter-screen; shares compounds with PrPC surface inh; LD9 cells cytotoxicity, luminescence viability; inhibition, % at 13.8 µM; actives 29% (n = 1,500); AID 743201; in the data active means inhibition above about 9.5%
Large screens that a line does not name were inactive (follow-up assays come after a bar, where shown). Rows were chosen to be rich in hits. Some 1.8% of all compounds tested hit in one or more screens of this group.

N#Cc1ccc2nc(-c3ccc(CN4CCC(n5c(=O)[nH]c6ccccc65)CC4)cc3)c(-c3ccccc3)nc2c1	none (no result: PfHsp40 yeast, PrP 5UTR inh, MazEF act, PriA SSB inh)
CC(C)(C)c1ccc(NC(=O)COc2ccc(-n3ccnc3)cc2)cc1	PrPC surface inh 28 | PrPC confirm inactive | LD9 tox 12
COC(=O)C1=CO[C@@H](C)[C@H]2CN3CCc4c([nH]c5ccccc45)[C@@H]3C[C@H]12	PrPC surface inh 25 | PrPC confirm inactive | LD9 tox inactive
CCCCc1c(Cc2cccc(F)c2)ncn1CCc1ccccc1OC	PrPC surface inh 27 (no result: PfHsp40 yeast, PrP 5UTR inh, MazEF act, PriA SSB inh) | PrPC confirm inactive | LD9 tox 17
CC(C)c1nc(SCC(=O)Nc2nccs2)c2ccccc2n1	PrPC surface inh 51 | PrPC confirm 90 | LD9 tox inactive
CC(C)c1ccc(CC(=O)N2CCC2(C)C(=O)NCC(C)(C)C)cc1 (centres undefined)	none (no result: PfHsp40 yeast, PrP 5UTR inh, MazEF act, PriA SSB inh)
c1ccc(Cn2nnnc2C(c2cccs2)N2CCCCCC2)cc1 (centres undefined)	PrPC surface inh 28 | PrPC confirm inactive | LD9 tox inactive
Cc1nnc(-c2cccc(Br)c2)c2cn(-c3ccc(Br)cc3)nc12	none
N/C(=N\OC(=O)COc1ccc2ccccc2c1Br)c1cccnc1	PrPC surface inh 47.4 (no result: PfHsp40 yeast, PrP 5UTR inh, MazEF act, PriA SSB inh) | PrPC confirm 78.2 | LD9 tox inactive
COC(=O)c1cc(C)sc1NC(=O)C1CC=CCC1C(=O)O (centres undefined)	PrPC surface inh 35 (no result: PrP 5UTR inh) | PrPC confirm 44 | LD9 tox inactive
S=c1[nH]c2ccccc2n2c(=S)[nH]nc12	PrPC surface inh 30 | PrPC confirm 59 | LD9 tox inactive
CCOc1ccc(/C(O)=C2\C(=O)C(=O)N(c3cc(C)on3)C2c2ccccc2OC)cc1 (centres undefined)	PrPC surface inh 35 (no result: PriA SSB inh) | PrPC confirm 55 | LD9 tox inactive
COc1ccccc1NC(=O)C(C)OC(=O)Cn1cnc2c1c(=O)n(C)c(=O)n2C (centres undefined)	none
Clc1ccc(-c2nc3ccc(Br)cn3c2Cc2cccc(Cl)c2)cc1	PrPC surface inh 30 (no result: PfHsp40 yeast, PrP 5UTR inh, MazEF act, PriA SSB inh) | PrPC confirm 53 | LD9 tox inactive
COC(=O)c1sccc1NC(=O)C1CC=CCC1C(=O)O (centres undefined)	PrPC surface inh 97 | PrPC confirm 92 | LD9 tox inactive
CC1(C)OC(C)(C)C(=CNc2ccc(O)cc2)C1=O	none (no result: PrPC surface inh, PfHsp40 yeast, PrP 5UTR inh, MazEF act)
O=C(NN=Cc1sc2ccccc2c1O)c1ccccc1	none (no result: PrPC surface inh, PfHsp40 yeast, PrP 5UTR inh, MazEF act)
COc1ccc(OC)c(CCNC(=O)CS(=O)(=O)Cc2nc(-c3ccc(C)cc3)oc2C)c1	none
O=C(CSc1ccc(-c2ccccn2)nn1)Nc1ccc(F)cc1F	none
O=C(NCc1n[nH]c(=O)c2ccccc12)c1c(F)cccc1Cl	none (no result: PrPC surface inh, PfHsp40 yeast, PrP 5UTR inh, MazEF act)
COC(=O)CSc1n[nH]c(=S)s1	none
CCN(CC)c1ccc(C=NNC(=O)CNC(=O)c2ccccn2)cc1	none (no result: PrPC surface inh, PfHsp40 yeast, PrP 5UTR inh, MazEF act)
COC(=O)c1sccc1NC(=O)C1C2C=CC(C2)C1C(=O)O (centres undefined)	none
O=C(COc1ccc2c(-c3ccccc3)cc(=O)oc2c1)Nc1ccc(CN2CCOCC2)cc1	none
Cn1c(/C=N/Nc2nc3ccccc3[nH]2)nc2ccccc21	none (no result: PriA SSB inh)
S=c1nc(Cc2ccccc2)[nH]c2ccccc12	PrPC surface inh 31.2 | PrPC confirm 26.3 | LD9 tox inactive
COc1ccc(NCC(=O)Nc2cc(S(=O)(=O)N3CCOCC3)ccc2N2CCOCC2)c(OC)c1	PrPC surface inh 24.8 | PrPC confirm inactive | LD9 tox inactive
CCOC(=O)/C=c1\s/c(=C(\C#N)C(=O)OCC)n(-c2ccccc2)c1=O	none (no result: PriA SSB inh)
CCN1CCCc2cc(CCNC(=O)C(=O)NC(C)(C)C)ccc21	none (no result: PrPC surface inh, PfHsp40 yeast, PrP 5UTR inh, MazEF act)
N#CC1=C2SCN(Cc3ccccc3)CN2C(=O)CC1c1cccs1 (centres undefined)	PrPC surface inh 27 | PrPC confirm 56 | LD9 tox inactive
COc1ccc2cc(C(=O)N(C)CC(=O)Nc3ccccc3Br)ccc2c1	PrPC surface inh 31 | PrPC confirm 44 | LD9 tox inactive
CC1CCC2(CC1)C(Nc1cccc(Cl)c1)=NC(=S)N2CC#N (centres undefined)	PrPC surface inh 36 | PrPC confirm 39 | LD9 tox inactive
